Compound activity from PubChem BioAssay.
DRD3 agonist: qHTS of D3 Dopamine Receptor Agonist: qHTS. D(3) dopamine receptor (Homo sapiens), P35462. D3R DiscoveRx beta-arrestin cells, luminescence, 90 min. max activation, %. 410,000 tested, 0.58% active. AID 652048, 2013; in the data active = max activation above about 30%
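Agonist mode: compounds and dopamine controls were applied to plated cells for 90 min at 37 degrees C after an overnight attachment at 1500 cells/well. Luminescent read-out followed 30 - 60 minutes at room temperature with DiscoveRx detection reagent.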
D1 agonist: Allosteric Agonists of the Human D1 Dopamine Receptor: qHTS; D(1A) dopamine receptor (Homo sapiens), P21728; HEK293 T-REx D1 cells, calcium flux, agonist mode; activation, % at 2 µM; 360,000 tested, 1% active; AID 504660, 2011; in the data active = activation above about 30%
Target sequence (P21728 whole entry, looked up): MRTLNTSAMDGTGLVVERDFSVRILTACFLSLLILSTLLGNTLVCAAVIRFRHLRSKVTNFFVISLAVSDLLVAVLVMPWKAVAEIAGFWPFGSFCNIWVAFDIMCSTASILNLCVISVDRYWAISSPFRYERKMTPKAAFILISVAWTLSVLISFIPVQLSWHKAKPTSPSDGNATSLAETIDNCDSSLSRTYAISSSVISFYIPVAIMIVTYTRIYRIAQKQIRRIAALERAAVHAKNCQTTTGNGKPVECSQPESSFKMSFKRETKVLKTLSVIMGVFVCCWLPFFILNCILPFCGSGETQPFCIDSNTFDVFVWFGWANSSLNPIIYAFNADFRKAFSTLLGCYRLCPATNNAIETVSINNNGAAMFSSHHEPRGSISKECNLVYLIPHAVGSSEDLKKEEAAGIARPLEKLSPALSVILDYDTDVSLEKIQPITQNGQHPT
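Agonism was scored from calcium flux recorded over 180 s (1 read/s) after pintool compound addition, following a 10-cycle baseline. Cells were inducible force-coupled HEK293 TREx D1, plated overnight at 30 C and loaded with no-wash calcium dye.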
D1 antagonist: Antagonist of Human D 1 Dopamine Receptor: qHTS. HEK293 TREx D1 cells, calcium flux, dopamine EC80; active compounds read low. activity change, negative = inhibition, % at 10 µM. 360,000 tested, 3.2% active. AID 504652, 2011; in the data active = activity change below about -30%
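After overnight tetracycline induction at 30 C, force-coupled D1 HEK293 cells took up a no-wash calcium dye at room temperature. Compounds were added and monitored 180 s, and the response to EC80 dopamine was then recorded.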
D1 PAM: Potentiators of Human D1 Dopamine Receptor: qHTS. potentiation, % at 10 µM. D(1A) dopamine receptor (Homo sapiens), P21728. 360,000 tested, 0.036% active. AID 504651, 2011. HEK293 TREx D1 cells, calcium flux, dopamine EC20 potentiation; in the data active = potentiation above about 30%
ERG-DNA inh: qHTS for Small Molecule Inhibitors of the ERG Ets/DNA interaction; Transcriptional regulator ERG (Homo sapiens), P11308; 370,000 tested, 0.028% active; Potency, µM (titrated, usually from 76.9 µM), actives largely listed as inhibitors; fluorescence polarization, His-ERG Ets domain / labelled DNA; active = well fitted inhibition curve with a large enough effect in the polarisation, with a control signal flat; inconclusive = small, poorly fitted or top-dose-only effect, or effect the other way, or a change in a side signal; inactive = no such curve, though single readings can be large or run the other way; the % refers to the polarisation;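 also: polarization taken with two DNA probes labelled with fluorescein and Texas red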
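His-tagged ERG Ets domain (1 uM in the protein solution; 300mM KCl, 50mM Tris-HCl, 1mM EDTA, 1mM DTT, pH 7.5) received compound, then a probe mix of 5 nM fluorescein-DNA and 100nM Texas-615-DNA. Fluorescence polarization was read for both dyes.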
DRD3 antagonist: qHTS of D3 Dopamine Receptor Antagonist: qHTS; D(3) dopamine receptor (Homo sapiens), P35462; D3R cells, DiscoveRx beta-arrestin luminescence, antagonist mode; active compounds read low; 360,000 tested, 2.5% active; AID 652054, 2013; max response, negative = inhibition, %; in the data active = max response below about -50%; inconclusive = no clear call, values can overlap the other calls
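Cells expressing the human receptor were seeded at 1500 cells/well, incubated overnight at 37 degrees C in 5% CO2, then exposed to library compounds with dopamine controls for 90 minutes at 37 degrees C before luminescent detection.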
A number is an active result; i = inactive; ? = inconclusive; nt = not tested or not shown. Only some compounds are listed: those with a hit (about 6.1% of all), similar ones and a draw of the others.

SMILES	DRD3 agonist	D1 agonist	D1 antagonist	D1 PAM	ERG-DNA inh	DRD3 antagonist
CN1C[C@@H]2C[C@@H](c3ccc(C#CC(C)(C)O)s3)N3CCC[C@@]23C1=O	i	i	i	i	i	i
COc1ccccc1N1CCN(CCN(C(=O)c2ccc(F)cc2)c2ccccn2)CC1	i	i	i	i	i	-116
CC1(c2ccc(OC(F)F)cc2)NC(=O)N(CC(=O)Nc2ccc(OC(F)F)cc2)C1=O (stereo not given)	i	50	-43	i	i	i
O=C(NCCS(=O)(=O)N1CCN(c2ccccc2F)CC1)c1ccc(Br)cc1	i	i	i	i	i	i
COc1ccccc1NC(=O)COC(=O)c1ccc(N2CCCC2=O)cc1	i	i	-31	i	i	i
O=C(CCN1CCN(CCO)CC1)Nc1ccc(F)c(F)c1	i	i	i	i	i	i
CC1(Cc2cccc(C(N)=O)c2)C(=O)Nc2c(Cl)cccc21 (stereo not given)	i	nt	nt	nt	nt	i
Cc1ccccc1C(=O)Oc1c(Sc2ccccc2)c(C)nn1C(C)(C)C	i	i	i	i	?	nt
COc1ccc(C(=O)CCN2CCN(c3ccccc3OC)CC2)cc1	i	i	-46	i	i	-83
CCNc1nc(C)c2cc(Br)c(=O)n(CC)c2n1	i	i	i	i	i	i
COc1cc(C(=O)N2CCN(c3ncnc4sc(C)c(C)c34)CC2)cc(OC)c1OC	i	i	i	i	i	i
Cc1ccccc1C(=O)n1nc(-c2cccnc2)nc1NCc1ccc(F)cc1	i	i	i	i	i	nt
COc1ccc(C(=O)N/C(=C/c2cccc3ccccc23)C(=O)NCCc2c[nH]c3ccccc23)cc1OC	i	i	i	i	nt	i
CC1(C(=O)NC2CCN(Cc3ccccc3)CC2)CCN1CCc1ccccc1 (stereo not given)	i	nt	nt	nt	nt	-85
COc1cccc(N2CN(CCc3ccccc3)CNC2=S)c1	i	i	-30	i	i	i
CCN1C(=O)c2cccc3c(NC(=O)C4CCCCC4)ccc1c23	i	i	i	i	i	i
COc1ccc2c(c1)c(N=O)c(O)n2C	i	i	i	i	i	i
CN1C(=O)C(CC(=O)Nc2ccc(F)cc2)N(CCCc2ccccc2)C1=S (stereo not given)	i	i	i	i	i	i
Cc1cc(NC(=O)Nc2cc(Cl)ccc2C)no1	i	35	i	i	i	i
COC(=O)c1cc(NC(=O)c2cccc(Cl)c2)c(=O)oc1/C=C/Nc1cc(C)cc(C)c1	nt	102	-34	i	nt	nt
CN(c1ccc(C(=O)Nc2ccccc2Sc2ccccc2)cc1)S(C)(=O)=O	i	i	-40	i	i	i
CC(C)(CN1CCN(Cc2ccccc2)CC1)NS(=O)(=O)c1ccc(Cl)cc1	i	i	i	i	i	-61
CSc1nsc(/C=C/Nc2ccc(O)cc2C)c1C#N	i	i	i	i	8.91µM	-54.9
C[C@H]1CNC(=O)c2c(C(=O)N3CCN(C(=O)OC(C)(C)C)CC3)ncn21	i	nt	nt	nt	nt	-55
CC(=O)Nc1ccc(S(=O)(=O)N2CCN(Cc3cccs3)CC2)cc1	i	i	-39	i	i	i
Cc1ccc(CN2CCN(c3ncccn3)CC2)o1	i	i	i	i	i	-54
CCOC(=O)c1ccccc1NC(=O)c1cc2c(s1)-c1c(C)cccc1OC2	i	i	i	i	i	nt
Cc1cc(C)c(C(=O)Nc2ccc(S(=O)(=O)Nc3onc(C)c3C)cc2)c(C)c1	i	i	-82	i	i	i
